The text below walks through data of PubChem BioAssay (Tox21).

Structures are written as SMILES. Results filed as inconclusive are left out. Activity calls are given as the source filed them. Calls come from the whole dose curve; as a rule, active = well fitted curve in the direction sought with a large enough effect in the repeat runs; inconclusive = weak or mixed curves; inactive = no such curve, though single readings can be large; an effect the other way counts as inactive or inconclusive.

Assay [1] concerns the target Cytochrome P450 2C9 (Homo sapiens) (UniProt P11712). In words: Cytochrome P450 Family 2 Subfamily C Member 9 (CYP2C9) small molecule antagonists: luciferase reporter qHTS assay (AID 1671198). For activity change, negative = inhibition: series mostly up to about 120 µM. Note: nearly all actives have a fitted effect of over 50% in size. Note: potency is the fitted concentration of half-maximal effect. The procedure, abridged:
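CYP2C9 activity was measured with a P450-Glo proluciferin substrate. Enzyme–substrate mix was held with compound for 10 min at room temperature, then NADPH regeneration solution was added for 1 h at 37C. Luciferin product was read as luminescence.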
Background: In a reporter assay the amount or activity of a reporter protein is the signal.

In assay [2] the target is Cytochrome P450 1A2 (Homo sapiens) (UniProt P05177). As to the kind of experiment: Cytochrome P450 Family 1 Subfamily A Member 2 (CYP1A2) small molecule antagonists: luciferase reporter qHTS assay (AID 1671199). For activity change, negative = inhibition: series mostly up to about 120 µM. Note: nearly all actives have a fitted effect of over 50% in size. Note: potency is the fitted concentration of half-maximal effect. An outline of the steps:
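Room-temperature CYP1A2 reaction with proluciferin substrate: compounds added from DMSO, 10 min preincubation, NADPH regeneration for 1 h. Luciferin detection reagent then added; luminescence recorded as RLU.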

In assay [3] the target is Cytochrome P450 3A4 (Homo sapiens) (UniProt P08684). In words: Cytochrome P450 Family 3 Subfamily A Member 4 (CYP3A4) small molecule antagonists: luciferase reporter qHTS assay (AID 1671201). For activity change, negative = inhibition: series mostly up to about 120 µM. Note: nearly all actives have a fitted effect of over 50% in size. Note: potency is the fitted concentration of half-maximal effect. The procedure, abridged:
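P450-Glo CYP3A4 system with proluciferin substrate; compounds preincubated 10 min RT with enzyme-substrate mix, then NADPH regeneration added for 1 h RT. Detection reagent 20 min, luminescence read as relative luminescence units.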

The target in assay [4] is Voltage-gated inwardly rectifying potassium channel KCNH2 (Homo sapiens) (UniProt Q12809). As to the kind of experiment: Human Ether-a-go-go-Related Gene (hERG) channel small molecule antagonists: fluorescence cell-based qHTS assay (AID 1671200).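 Note: hERG-expressing U2OS cells given a thallium stimulus after FluxOR II dye loading; series mostly up to about 77 µM; nearly all actives have a fitted effect of over 50% in size.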 The procedure, abridged: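 U2OS cells expressing the channel were plated at 1000 cells/well, incubated overnight at 37 C, then loaded with FluxOR II thallium-sensitive dye for 1 h at room temperature in the dark, with a further 10 min at room temperature before stimulation.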
A general note: Block of hERG is tested as a sign of cardiac risk.

For assay [5], the target named is Cytochrome P450 2C19 (Homo sapiens) (UniProt P33261). As to the kind of experiment: Cytochrome P450 Family 2 Subfamily C Member 19 (CYP2C19) small molecule antagonists: luciferase reporter qHTS assay (AID 1671197). Note: series mostly up to about 120 µM; nearly all actives have a fitted effect of over 65% in size. An outline of the steps:
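Luminescent readout of CYP2C19 activity: luciferin product detected 20 min after adding detection reagent. Before that, compound and enzyme-substrate mix preincubated 10 min at room temperature; NADPH-regenerating system started a 1 h, 37C reaction. Ketoconazole as positive control.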
% is set by controls: 0 for no effect and ±100 for the full control effect.

Chain of Cytochrome P450 3A4 (Homo sapiens) (P08684 whole entry, looked up): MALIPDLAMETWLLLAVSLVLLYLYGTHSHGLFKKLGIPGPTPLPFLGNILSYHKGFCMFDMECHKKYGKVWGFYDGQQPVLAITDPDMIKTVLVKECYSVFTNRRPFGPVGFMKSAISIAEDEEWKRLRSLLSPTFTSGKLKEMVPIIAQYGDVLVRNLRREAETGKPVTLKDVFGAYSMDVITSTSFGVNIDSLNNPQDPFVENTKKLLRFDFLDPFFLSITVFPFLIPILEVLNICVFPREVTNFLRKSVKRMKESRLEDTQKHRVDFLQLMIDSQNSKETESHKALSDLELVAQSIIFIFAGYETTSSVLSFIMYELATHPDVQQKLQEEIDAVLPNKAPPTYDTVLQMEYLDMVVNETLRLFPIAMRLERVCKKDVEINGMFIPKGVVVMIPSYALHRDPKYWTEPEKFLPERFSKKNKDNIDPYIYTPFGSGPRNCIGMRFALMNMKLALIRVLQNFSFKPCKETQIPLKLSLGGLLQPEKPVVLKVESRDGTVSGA
Chain of Voltage-gated inwardly rectifying potassium channel KCNH2 (Homo sapiens) (Q12809 whole entry, looked up): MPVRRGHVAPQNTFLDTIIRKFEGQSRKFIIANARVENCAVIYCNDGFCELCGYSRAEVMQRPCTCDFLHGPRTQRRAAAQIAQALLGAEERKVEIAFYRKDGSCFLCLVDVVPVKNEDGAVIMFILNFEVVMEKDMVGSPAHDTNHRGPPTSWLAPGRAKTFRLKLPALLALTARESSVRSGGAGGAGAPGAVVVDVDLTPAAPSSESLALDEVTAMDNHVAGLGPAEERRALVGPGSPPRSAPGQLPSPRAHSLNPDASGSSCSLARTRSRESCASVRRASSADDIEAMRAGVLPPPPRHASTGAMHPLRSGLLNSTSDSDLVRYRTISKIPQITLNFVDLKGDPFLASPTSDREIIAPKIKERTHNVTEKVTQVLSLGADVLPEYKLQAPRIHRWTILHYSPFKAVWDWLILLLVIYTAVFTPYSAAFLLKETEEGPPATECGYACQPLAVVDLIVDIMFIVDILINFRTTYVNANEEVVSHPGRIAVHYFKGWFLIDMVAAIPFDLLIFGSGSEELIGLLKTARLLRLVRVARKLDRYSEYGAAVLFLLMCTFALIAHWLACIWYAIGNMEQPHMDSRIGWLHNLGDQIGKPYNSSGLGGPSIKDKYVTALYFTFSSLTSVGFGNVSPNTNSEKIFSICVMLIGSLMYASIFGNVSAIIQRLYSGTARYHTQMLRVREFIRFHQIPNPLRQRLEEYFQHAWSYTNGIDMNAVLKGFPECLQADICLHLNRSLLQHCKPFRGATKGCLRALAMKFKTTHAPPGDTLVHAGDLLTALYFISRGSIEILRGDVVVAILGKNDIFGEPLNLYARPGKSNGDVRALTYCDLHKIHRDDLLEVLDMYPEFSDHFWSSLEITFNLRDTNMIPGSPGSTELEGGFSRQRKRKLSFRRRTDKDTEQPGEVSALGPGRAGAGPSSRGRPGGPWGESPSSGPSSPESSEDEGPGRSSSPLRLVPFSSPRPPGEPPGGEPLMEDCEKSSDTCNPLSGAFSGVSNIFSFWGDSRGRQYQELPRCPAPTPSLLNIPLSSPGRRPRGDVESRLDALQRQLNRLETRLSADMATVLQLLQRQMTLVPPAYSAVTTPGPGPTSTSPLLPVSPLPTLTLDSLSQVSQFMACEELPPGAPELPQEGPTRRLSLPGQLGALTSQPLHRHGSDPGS
Chain of Cytochrome P450 1A2 (Homo sapiens) (P05177 whole entry, looked up): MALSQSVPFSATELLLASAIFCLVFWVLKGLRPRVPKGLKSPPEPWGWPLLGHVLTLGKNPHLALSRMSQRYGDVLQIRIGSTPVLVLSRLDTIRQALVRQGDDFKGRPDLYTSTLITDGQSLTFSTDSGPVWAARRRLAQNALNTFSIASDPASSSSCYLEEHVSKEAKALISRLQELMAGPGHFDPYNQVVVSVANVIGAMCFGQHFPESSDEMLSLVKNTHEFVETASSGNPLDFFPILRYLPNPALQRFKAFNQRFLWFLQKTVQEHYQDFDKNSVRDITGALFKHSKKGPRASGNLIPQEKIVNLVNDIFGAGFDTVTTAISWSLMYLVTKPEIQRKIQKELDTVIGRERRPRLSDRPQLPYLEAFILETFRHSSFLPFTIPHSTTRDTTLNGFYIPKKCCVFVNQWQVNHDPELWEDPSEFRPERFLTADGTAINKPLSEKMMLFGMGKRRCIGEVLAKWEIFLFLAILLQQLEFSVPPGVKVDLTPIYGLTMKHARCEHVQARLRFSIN
Chain of Cytochrome P450 2C9 (Homo sapiens) (P11712 whole entry, looked up): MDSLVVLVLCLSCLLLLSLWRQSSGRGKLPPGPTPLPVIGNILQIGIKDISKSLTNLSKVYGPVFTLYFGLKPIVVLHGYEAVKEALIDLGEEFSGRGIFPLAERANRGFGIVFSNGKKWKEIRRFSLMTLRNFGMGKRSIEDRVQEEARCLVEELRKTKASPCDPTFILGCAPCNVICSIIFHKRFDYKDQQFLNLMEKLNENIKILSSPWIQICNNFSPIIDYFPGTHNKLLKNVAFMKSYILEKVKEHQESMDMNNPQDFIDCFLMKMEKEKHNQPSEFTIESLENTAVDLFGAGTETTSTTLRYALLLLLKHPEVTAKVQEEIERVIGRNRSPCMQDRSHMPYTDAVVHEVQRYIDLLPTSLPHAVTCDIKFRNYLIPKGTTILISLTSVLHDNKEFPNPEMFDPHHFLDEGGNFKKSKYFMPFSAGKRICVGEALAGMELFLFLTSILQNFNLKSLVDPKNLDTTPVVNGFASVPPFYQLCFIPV
Chain of Cytochrome P450 2C19 (Homo sapiens) (P33261 whole entry, looked up): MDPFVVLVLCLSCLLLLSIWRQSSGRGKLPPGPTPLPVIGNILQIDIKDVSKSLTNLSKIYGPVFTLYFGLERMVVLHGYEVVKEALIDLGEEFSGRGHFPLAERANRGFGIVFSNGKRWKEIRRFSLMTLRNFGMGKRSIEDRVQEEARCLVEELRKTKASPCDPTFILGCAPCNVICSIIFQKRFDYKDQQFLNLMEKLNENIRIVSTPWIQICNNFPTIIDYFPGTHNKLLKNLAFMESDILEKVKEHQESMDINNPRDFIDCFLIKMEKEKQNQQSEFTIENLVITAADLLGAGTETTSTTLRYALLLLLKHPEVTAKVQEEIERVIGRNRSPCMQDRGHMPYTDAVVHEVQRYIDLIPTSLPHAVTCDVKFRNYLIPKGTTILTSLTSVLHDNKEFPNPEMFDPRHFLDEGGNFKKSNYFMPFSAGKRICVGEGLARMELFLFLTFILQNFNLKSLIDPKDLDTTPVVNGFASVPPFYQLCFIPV

Consider `Cc1nc(N)nc(N)c1-c1ccc(Cl)c(Cl)c1`, for which the Potency result in assay [1], in assay [2] and in assay [3] was “inactive” each time.

As to `CC(C)=CCC[C@](C)(O)[C@@H]1CC=C(C)CC1`, the Potency was 31.7 µM (active) in assay [1] and 39.9 µM (active) in assay [2].

`CCCCCCCCCCCCOCCOS(=O)(=O)O`: the Potency in assay [1] was 71 µM (active). The Potency result in assay [4] and in assay [3] was “inactive” each time.

On to `C=O`, for which, in assay [4], the Potency result was “inactive”.

As to `CN(CCCN1c2ccccc2CCc2ccccc21)CC(=O)c1ccc(Cl)cc1`, the Potency in assay [1] was 15.5 µM (active); in assay [2] it was 11 µM (active). In addition, the Potency result in assay [4] is “inactive”.

For `CCCNC(C)(C)COC(=O)c1ccccc1`, in assay [4], the Potency result was “inactive”.

`Nc1ccc(Oc2ccc(N)c(N)c2)cc1`: the Potency in assay [2] is 35.6 µM (active); in assay [3], 3.56 µM (active). Besides, the Potency result in assay [4] was “inactive”.

On to `CCc1cc2cc(OC)c(OC)cc2c(Cc2ccccc2)n1`, for which the Potency is 15.5 µM (active) in assay [1] and 6.45 µM (active) in assay [2].

As for `CC(=O)N[C@@H](CC(C)C)C(=O)O`, the Potency entry in assay [4] was “inactive”.

As to `ClC(Cl)Cl`, the Potency result in assay [4] was “inactive”.

For the compound `O=C(O)c1ccccc1Nc1cc(Cl)ccc1C(=O)O`, in assay [2], the Potency result was “inactive”. In assay [3], the activity change, negative = inhibition is 34.1% [at 23.6 µM] (inactive).

Turning to `CO[C@@]1(NC(=O)CSCC#N)C(=O)N2C(C(=O)O)=C(CSc3nnnn3C)CS[C@@H]21`, the Potency in assay [2] was 24.5 µM (active). For the same compound, the Potency entry in assay [4] and in assay [3] was “inactive” each time.

As for `CC(C)CCCCCCc1ccc(OCCOCCO)cc1`, the Potency entry in assay [5], in assay [4] and in assay [3] was “inactive” throughout.

Turning to `OCC(CBr)(CBr)CBr`, the Potency result in assay [2], in assay [4] and in assay [3] was “inactive” each time.

Take `C1CCOC1`: in assay [4], the Potency result was “inactive”.

With `CC(C)NCC(O)COc1ccc(CCOCC2CC2)cc1` (configuration not stated), the Potency result in assay [4] is “inactive”.

For `O=C1CCCc2ccccc21`, the Potency entry in assay [5] and in assay [3] was “inactive” throughout. Moreover, the Potency in assay [2] is 36 µM (active).

Turning to `NC(Cc1ccc(F)cc1)C(=O)O` (configuration not stated), in assay [4], the activity change, negative = inhibition is 3.14% [at 6.97 µM] (inactive).
